An excerpt weighted towards active compounds, which were near 2.6% of everything screened.
LGR2 antag = blocks bursicon-induced cAMP signaling via Drosophila LGR2; HEK293 LGR2, CRE-luciferase, bursicon-stimulated, 4 h; inhibition, % at 9.99 µM; 380,000 compounds, 0.35% hits;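 active means drop in luminescence signal, shown as inhibition above about 50% in the replicate tests, limit read from the data, passing the limit was not always enough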;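 further: agonist challenge used bursicon conditioned medium at about half maximal strength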
KKLEB cytotox = counter-screen for CF NF-kB inhibitors: cytotoxicity; KKLEB CF airway cells viability, ATPlite luminescence, overnight; active compounds read low; cells stimulated with P. aeruginosa culture filtrate; activity change (cytotoxicity), % at 5 µM; 360,000 compounds, 0.36% hits;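 active means corrected activity change at or below -50% at 5 µM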
EWS-Fli block = EWS/Fli transcriptional activity inhibition. inhibition, % at 12.6 µM. 350,000 compounds, 0.67% hits. A673 NR0B1-luciferase reporter, viability-normalised;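 active means mean inhibition of at least 50% after viability correction, with every replicate also passing that limit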;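 further: firefly luciferase signal divided by Alamar Blue viability fluorescence both relative to DMSO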
TWEAK-Fn14 inh = blocks TWEAK-Fn14 interaction in a reporter cell assay. TWEAK-stimulated Fn14 reporter cells, luciferase luminescence, 8 h. inhibition, % at 10 µM. 360,000 compounds, 2% hits; in the data active means inhibition above about 50%
TROY signal inh = TROY signaling inhibition | AID 1347056 | Q293 LMP1-TROYcd NF-kB luciferase reporter, 4 h | 360,000 compounds, 0.98% hits | inhibition, % at 10 µM;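 active means compounds whose plate-normalised and pattern-corrected inhibition of the luciferase reporter signal at the single screening dose is 50% or more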
CF NFkB block = blocks PAF-induced NF-kB reporter in cystic fibrosis cells | KKLEB NF-kB-GFP reporter, GFP fluorescence overnight | inhibition, % at 5 µM | 360,000 compounds, 0.86% hits;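 active means at least 50% inhibition at 5 µM, scaled per plate between neutral and stimulator controls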;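 further: PAF is a Pseudomonas aeruginosa culture filtrate used as stimulus; plate controls were PAF-stimulated DMSO wells for no effect and unstimulated DMSO wells for full effect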
Numbers without * were called inactive; ? = inconclusive; . = no result given; ! = a repeat was not active.

SMILES | LGR2 antag | KKLEB cytotox | EWS-Fli block | TWEAK-Fn14 inh | TROY signal inh | CF NFkB block
Cc1occc1C(=O)N/N=C/c1ccc2c(c1)OCO2 | -2 | -11 | -32 | 64* | 5 | -16
Cc1ccc(-c2nnc(SCC(=O)N/N=C/c3ccccc3C(=O)O)n2-c2ccc(C)cc2)cc1 | -25 | -1 | 8 | 92* | 0 | -8
O=C(NCC[C@@H]1CC[C@@H](NC(=O)C2CCC2)[C@H](CO)O1)c1cc(Cl)cc(Cl)c1 | -3 | . | 3 | . | . | .
C[C@H]1CN([C@@H](C)CO)C(=O)Cc2cc(NC(=O)Nc3ccc(C(F)(F)F)cc3)ccc2O[C@@H]1CN(C)S(=O)(=O)c1ccccc1 | 10 | . | -10 | . | . | .
CCc1ccc(NC2=CC(=O)C(=O)c3ccccc32)cc1 | -66 | -91* | -38 | 19 | 40 | 96*
Cc1ccn2cc(-c3ccc(O)c(O)c3)nc2c1 | 49 | -6 | 13 | 80* | -16 | 5
O=C(C[C@@H]1CC[C@@H](NC(=O)Nc2cc(F)ccc2F)[C@H](CO)O1)NCc1ccncn1 | -4 | . | -4 | . | . | .
COc1ccc(S(=O)(=O)N(C)C[C@H]2OCCCC[C@H](C)Oc3ccc(NC(=O)c4ccncc4)cc3C(=O)N([C@@H](C)CO)C[C@H]2C)cc1 | 11 | . | 1 | . | . | .
COc1ccccc1NC(=O)c1oc2ccccc2c1C | -27 | -2 | -44 | -39 | -60 | -9
CN(C)C(=O)c1cccc(-c2ccc([C@@H]3[C@@H](CO)N4C(=O)CN(C(=O)C5CCCC5)C[C@H]34)cc2)c1 | -14 | . | 3 | . | . | .
c1ccc(-c2csc3ncnc(NCc4ccccn4)c23)cc1 | . | -14 | 7 | 65* | -14 | 22
N#CCc1ccnc2ccccc12 | -6 | 30 | -1 | 3 | 7 | -12
O=C1C(C=NCc2cccnc2)=C(O)c2ccccc21 | . | 0 | . | 27 | 52* | -6
C[C@H]1CCCCO[C@H](CN(C)C(=O)Nc2ccc3c(c2)OCO3)[C@@H](C)CN([C@@H](C)CO)C(=O)c2cc(NS(=O)(=O)c3cn(C)cn3)ccc2O1 | 25 | . | -5 | . | . | .
C#CCN(C[C@@H]1[C@@H](OC(=O)NCc2ccc(OC)c(OC)c2)[C@@H](OC(=O)NCc2ccc(OC)c(OC)c2)Cn2c(=O)ccc(=O)n21)S(=O)(=O)c1ccc(C)cc1 | -6 | -19 | 27 | 7 | 10 | 43
Cc1ccc(-c2cc(-c3ccccc3)no2)cc1 | 57* | -32 | 59* | 60* | -26 | -18
COc1ccc(C)cc1NC(=O)COC(=O)C1COc2ccccc2O1 (stereo unspecified) | -3 | -1 | 4 | 3 | 15 | 7
COC(=O)C1=C(C)N(Cc2ccccc2C(F)(F)F)C(=NCC2CC2)NC1c1ccc(F)cc1 (stereo unspecified) | 19 | . | 0 | . | . | .
COc1ccc(-c2noc(-c3ccc4c(c3)OCO4)n2)cc1 | . | -6 | . | 29 | -26 | -17
COc1ccc(/C=C2\CCCCC2=O)cc1 | -16 | 2 | -47 | -23 | -13 | 11
COc1ccc(NC(=O)N(C)C[C@@H]2Oc3ncc(C#C[C@H](C)O)cc3C(=O)N([C@@H](C)CO)C[C@H]2C)cc1 | -2 | . | -14 | . | . | .
O=C(Nc1nc(-c2ccccc2)cs1)C1CCCN(S(=O)(=O)c2cccc([N+](=O)[O-])c2)C1 (stereo unspecified) | . | -23 | . | 22 | 2 | 1
C/C=C/c1ccc(OCCCNCC(C)O)c(OC)c1 (stereo unspecified) | . | 5 | . | 86* | . | -4
CC(=O)O[C@H]1C(=O)[C@@]2(C)[C@H]([C@H](OC(=O)c3ccccc3)[C@]3(O)C[C@H](OC(=O)[C@H](O)C(NC(=O)c4ccccc4)c4ccccc4)C(C)=C1C3(C)C)[C@]1(OC(C)=O)CO[C@@H]1C[C@@H]2O (stereo partly specified) | 7 | -4 | 66* | 23 | 8 | 4
C[C@H](CO)N1C[C@H](C)[C@H](CN(C)S(=O)(=O)c2cn(C)cn2)Oc2ccc(N(C)C)cc2CC1=O | 3 | . | -9 | . | . | .
SMILES | LGR2 antag | KKLEB cytotox | EWS-Fli block | TWEAK-Fn14 inh | TROY signal inh | CF NFkB block
O=C(Nc1nc(-c2ccccc2)c(C(=O)c2ccccc2)s1)c1ccc(S(=O)(=O)N2CCCC2)cc1 | 11 | 17 | 0 | 72* | 35 | 17
COc1ccc(NC(=O)Nc2cccc3c2O[C@@H](CN(C)S(=O)(=O)c2cccs2)[C@@H](C)CN([C@H](C)CO)C3=O)cc1 | 13 | . | -4 | . | . | .
Cc1cc(N2CCC(C)CC2)n2nc(C)c(-c3ccccc3)c2n1 | . | -8 | . | -10 | -12 | -10
CC1CC(C)CN(c2ncnc3c2cnn3C)C1 (stereo unspecified) | 8 | 12 | 2 | -4 | -11 | 0
COc1ccc(-c2cc(C)nc3c(-c4ccccc4)cnn23)cc1 | ? | -12 | 2 | 65* | 66* | -6
COc1ccc(C(=O)C(CN2CCOCC2)c2ccccc2)cc1 (stereo unspecified) | 54* | -61* | 3 | 37 | 5 | 54*
C[C@H](CO)N1C[C@H](C)[C@@H](CN(C)CC2CCCCC2)Oc2ccc(NS(=O)(=O)c3ccccc3)cc2CC1=O | 2 | . | 5 | . | . | .
Cc1cccc(-c2nnn3c2nc(NCCc2ccc(S(N)(=O)=O)cc2)c2ccccc23)c1 | -17 | -52* | . | -65 | -43 | 36
CO[C@H]1CN(C)C(=O)c2ccc(NC(=O)Nc3ccccc3Cl)cc2OC[C@@H](C)NC[C@H]1C | 6 | . | -13 | . | . | .
O=C(CCl)Nc1cc(-c2ccccc2)nn1-c1ccccc1 | . | -54* | . | 6 | -32 | 0
O=C(NCCCN1CCOCC1)[C@@H]1[C@@H](CO)[C@@H]2Cn3c(ccc(C4=CCCC4)c3=O)[C@H]1N2 | 0 | . | 1 | . | . | .
CC(=O)OCC(=O)[C@@]1(O)CC[C@H]2[C@@H]3CCC4=CC(=O)CC[C@]4(C)[C@H]3[C@@H](O)C[C@@]21C | -27 | 9 | 5 | 1 | 17 | 64*
CCOC(=O)C1=C(C)N=C2c3ccccc3C(=O)C2C1c1ccc(Cl)cc1 (stereo unspecified) | . | -7 | . | 6 | -1 | -5
Cc1ccc2[nH]c(O)c(N=NC(N)=S)c2c1 | -11 | -1 | -11 | -14 | -11 | -20
C[C@H](CO)N1C[C@H](C)[C@H](CN(C)S(=O)(=O)c2cccs2)Oc2ccc(NC(=O)Nc3ccc4c(c3)OCO4)cc2C1=O | -7 | . | 4 | . | . | .
Cc1nc(Nc2ccc(C(=O)O)cc2)sc1-c1ccccc1 | . | 6 | ? | 93* | 56* | 25

Screens as filed in PubChem.
